Test [1] in a line: qHTS assay to identify small molecule inhibitors of chordoma cells - UCH-1 (AID 1259355). Note: nearly all actives have a fitted effect of over 55% in size. The gist of the method: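 Cells (800/well) were seeded and left overnight at 37 C, 5% CO2, then treated with drugs at 15 concentrations plus a combination mix of auranofin, camptothecin, doxorubicin, rubitecan and topotecan. Viability after 48hr was read by CellTiter-Glo luminescence.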
Background: Quantitative high-throughput screening tests each substance at several concentrations.

The nature of test [2]: qHTS assay to identify small molecule inhibitors of chordoma cells - UCH-2 (AID 1259356). Note: series mostly up to about 46 µM.
Test [3] is described as follows: P-glycoprotein substrates identified in KB-8-5-11 adenocarcinoma cell line, qHTS therapeutic library screen (AID 1346987). Note: nearly all actives have a fitted effect of over 65% in size. The conditions noted are these: outcome: dose series up to 44.5 µM unless noted. Put shortly: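 P-gp-mediated resistance screen: KB-8-5-11 cells treated 72 h with compounds in dose-response. CellTiter-Glo viability.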
A short description of test [4]: P-glycoprotein substrates identified in KB-3-1 adenocarcinoma cell line, qHTS therapeutic library screen (AID 1346986). Note: nearly all actives have a fitted effect of over 60% in size. The conditions noted are these: KB-3-1 parental cells viability, CellTiter-Glo, 72 h. Put shortly:
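Compounds were tested in dose-response against KB-3-1 and KB-8-5-11 cells at 37 degree C for 72 h, and viability was measured by luminescence. AC50 values came from curve fitting with class-based activity calls.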

Results filed as inconclusive are left out. Calls of active or inactive are those of the source. Calls come from the whole dose curve; as a rule, active = well fitted curve in the direction sought with a large enough effect; inconclusive = small, poorly fitted or top-dose-only effect, or another doubt; inactive = no such curve, though single readings can be large; an effect the other way counts as inactive or inconclusive.

Take `C[N@+]12CCCC[C@@H]1CCC(=C(c1cccs1)c1cccs1)C2`: the Potency entry in test [1], in test [2] and in test [3] was “inactive” in each case.
For `CC(O)CN(C)C` (stereo unspecified), the Potency entry in test [1], in test [2] and in test [3] was “inactive” in each case.
For `CN(C)CCC=C1c2ccccc2C(C)(C)c2ccccc21`, the Potency result in test [1] and in test [2] was “inactive” each time.
On to `Oc1cc(O)cc(O)c1`, for which the Potency result in test [1], in test [2] and in test [3] was “inactive” in each case.
For `CC(C)CN(C[C@@H](OP(=O)(O)O)[C@H](Cc1ccccc1)NC(=O)O[C@H]1CCOC1)S(=O)(=O)c1ccc(N)cc1`, the Potency entry in test [1], in test [2] and in test [3] was “inactive” each time.
Turning to `Cc1cc(C(=O)NCCc2ccc(S(=O)(=O)NC(=O)NN3CCCCCC3)cc2)no1`, the Potency result in test [1], in test [2] and in test [3] was “inactive” each time.
For `CC(=O)[O][Al][O]C(C)=O`, the Potency entry in test [1], in test [2] and in test [3] was “inactive” throughout.
Turning to `CC(CC=O)CCCC(C)(C)O` (stereo unspecified), the Potency entry in test [1], in test [2] and in test [3] was “inactive” throughout.
For the compound `CN[C@@H]1[C@H](O[C@H]2[C@H](O[C@H]3[C@H](O)[C@@H](O)[C@H](N=C(N)N)[C@@H](O)[C@@H]3N=C(N)N)O[C@@H](C)[C@]2(O)CO)O[C@@H](CO)[C@H](O)[C@H]1O`, the Potency result in test [1] and in test [2] was “inactive” throughout.
`CCCCCCCCCCCCOCCCN`: the Potency entry in test [1], in test [2] and in test [3] was “inactive” each time.
As to `CCOC(=O)C1=C(COCCN)NC(C)=C(C(=O)OC)C1c1ccccc1Cl` (stereo unspecified), the Potency entry in test [1] and in test [2] was “inactive” in each case.
On to `CCN(CC)CCC(=O)N1c2ccccc2Sc2ccc(C(F)(F)F)cc21`, for which the Potency entry in test [1] and in test [2] was “inactive” each time.
As for `CC(C)CCC[C@@H](C)[C@H]1CC[C@H]2[C@@H]3CC=C4C[C@@H](O)CC[C@]4(C)[C@H]3CC[C@]12C`, the Potency entry in test [1], in test [2] and in test [3] was “inactive” in each case.
For the compound `C=C1C(CCl)(CCl)C2(Cl)C(Cl)C(Cl)C1(Cl)C2(Cl)Cl` (stereo unspecified), the Potency result in test [1] and in test [2] was “inactive” throughout.
`CNC(=O)OCc1cccc(COC(=O)NC)n1`: the Potency entry in test [1], in test [2] and in test [3] was “inactive” throughout.
Turning to `C=C[C@]1(C)C[C@@H](OC(=O)CSCCN(CC)CC)[C@]2(C)[C@H](C)CC[C@]3(CCC(=O)[C@H]32)[C@@H](C)[C@@H]1O`, the Potency entry in test [1] and in test [2] was “inactive” in each case.
In the case of `NC(Cc1ccccc1)C(=O)O` (stereo unspecified), the Potency entry in test [1], in test [2] and in test [3] was “inactive” each time.
Consider `COc1ccc(C(=O)/C(Br)=C\C(=O)O)cc1`, for which the Potency entry in test [1] and in test [2] was “inactive” in each case.
With `FC(F)(F)COCC(F)(F)F`, the Potency result in test [1], in test [2] and in test [3] was “inactive” throughout.
As to `C=C1[C@H](CO)[C@@H](O)C[C@@H]1n1cnc2c(=O)[nH]c(N)nc21`, the Potency entry in test [1] and in test [2] was “inactive” in each case.
`CCOC(=O)[C@@H](N)CS`: the Potency result in test [1], in test [2] and in test [3] was “inactive” throughout.
In the case of `CO/N=C(\C(=O)N[C@@H]1C(=O)N2C(C(=O)[O-])=C(C[n+]3ccc(N)n3CCO)CS[C@H]12)c1csc(N)n1`, the Potency entry in test [1], in test [2] and in test [3] was “inactive” in each case.
`CC(=O)N=c1sc(S(N)(=O)=O)nn1C`: the Potency result in test [1], in test [2] and in test [3] was “inactive” throughout.
For the compound `O=C(O)CCC/C=C\C[C@@H]1[C@@H](/C=C/[C@@H](O)COc2cccc(Cl)c2)[C@H](O)C[C@@H]1O`, the Potency entry in test [1], in test [2] and in test [3] was “inactive” throughout.
As for `S=C1SCN(Cc2ccccc2)CN1Cc1ccccc1`, the Potency result in test [1] and in test [2] was “inactive” each time.
For `C=C1CC[C@H](O)CC1=C/C=C1\CCC[C@]2(C)[C@@H]([C@H](C)CC[C@@H](O)C(C)(C)O)CC[C@@H]12`, the Potency result in test [1] and in test [2] was “inactive” each time.
As to `C#C[C@]1(O)CC[C@H]2[C@@H]3CCC4=C(CCC(=O)C4)[C@H]3CC[C@@]21C`, the Potency result in test [1] and in test [2] was “inactive” throughout.
Consider `O=C(O)COc1ccccc1/C=N/NC(=O)c1ccncc1`, for which the Potency result in test [1], in test [2] and in test [3] was “inactive” in each case.
As for `CCC(=O)c1ccc2c(c1)N(CCCN1CCN(CCO)CC1)c1ccccc1S2`, the Potency entry in test [1], in test [2] and in test [3] was “inactive” each time.
For `CCN(CC)CCOC[C@H]1O[C@@H](O)[C@H](OCCN(CC)CC)[C@@H](O)[C@@H]1O`, the Potency entry in test [1], in test [2] and in test [3] was “inactive” each time.
Consider `CC(C)(COP(=O)(O)OP(=O)(O)OC[C@H]1O[C@@H](n2cnc3c(N)ncnc32)[C@H](O)[C@@H]1OP(=O)(O)O)C(O)C(=O)NCCC(=O)NCCS` (stereo partly specified), for which the Potency result in test [1], in test [2] and in test [3] was “inactive” throughout.
Turning to `CCN(CC)CCOc1ccc2nc(N(C)C)sc2c1`, the Potency result in test [1] and in test [2] was “inactive” in each case.
Consider `CCCOC(=O)c1ccccc1O`, for which the Potency entry in test [1], in test [2] and in test [3] was “inactive” in each case.
On to `COc1ccc(C(=O)c2ccc(C)cc2)c(O)c1`, for which the Potency entry in test [1], in test [2] and in test [3] was “inactive” each time.
`CO[C@H]1C[C@@H]2CC[C@@H](C)[C@@](O)(O2)C(=O)C(=O)N2CCCC[C@H]2C(=O)O[C@H]([C@H](C)C[C@@H]2CC[C@@H](OC(=O)C(C)(CO)CO)[C@H](OC)C2)CC(=O)[C@H](C)/C=C(\C)[C@@H](O)[C@@H](OC)C(=O)[C@H](C)C[C@H](C)/C=C/C=C/C=C/1C`: the Potency result in test [1] and in test [2] was “inactive” each time.
For the compound `CN[C@@H]1[C@H](O[C@H]2[C@H](O[C@H]3[C@H](O)[C@@H](O)[C@H](N=C(N)N)[C@@H](O)[C@@H]3N=C(N)N)O[C@@H](C)[C@]2(O)C=O)O[C@@H](CO)[C@H](O)[C@H]1O`, the Potency entry in test [1] and in test [2] was “inactive” in each case. Besides, the outcome in test [4] was inactive. Besides, the outcome in test [3] was “inactive [setting not given]”.
Regarding `Cn1c(O)c(N=NC(N)=S)c2ccccc21`, the Potency entry in test [1] and in test [2] was “inactive” throughout.
For `CN(Cc1ccccc1)Cc1ccccc1`, the Potency result in test [1], in test [2] and in test [3] was “inactive” in each case.

Source of the values: PubChem BioAssay (NCATS).
